The source made the active and inactive calls.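 The calls were made as follows, unless noted: active = fluorescence slope after compound addition differing from the mean of all screened samples at 99.7% confidence, in either direction; inactive = the rest.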
How the values were obtained:
[1] = inhibitors of TNFa-induced NFkB p65 translocation, primary screen, imaging, HUVEC, MLSMR starter and 10KST1 sets (AID 438;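 active = inhibition above 20% together with a positive visual image hit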;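 also: compound added about 3h40 before a 20 min TNFalpha stimulation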;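 as to inhibition: signal is the nuclear over cytoplasmic p65 intensity ratio per well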); conditions: HUVEC TNFa-induced p65 nuclear translocation; cell count: measured here: nuclei count (cytotoxicity indicator), at 2.08 µM; inhibition: at 2 µM, stronger effect = higher value, 0% TNFa-plus-vehicle, 100% no-TNFa wells
[2] = inhibitors of mutant huntingtin aggregation, primary screen, imaging, exon1htt(103Q)mCFP cells, high-content imaging (AID 483;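 active = visual image review flags a hit and inhibition of aggregation exceeds 20%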;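 also: compound exposure lasted 3 days before fixation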;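 as to nuclei count: percent of the per-plate median nuclei count of sample wells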); conditions: exon1htt(103Q)mCFP cell line, aggregate imaging, at 2 µM; inhibition of aggregation: stronger effect = higher value; nuclei count: measured here: cell count, toxicity
[3] = inhibitors of E-selectin induction by TNFa, primary screen, imaging, HUVEC, immunofluorescence, MLSMR starter and 10KST1 sets (AID 487;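 active = visually confirmed hit in the image check and inhibition above 20%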;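 as to inhibition: signal is fraction of cell area covered by stained E-selectin grains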;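 as to nuclei count: 100% = median nuclei count of all wells on the same plate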); conditions: HUVEC TNFalpha-induced E-selectin immunofluorescence imaging, at 2 µM; inhibition: stronger effect = higher value; nuclei count: measured here: cell number, toxicity
[4] = biological target: Voltage-gated potassium channel subunit beta-2 (Rattus norvegicus) (UniProt P62483); test: KvBeta enzyme negative modulators, primary screen, biochemical, NADPH fluorescence (AID 622;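 active = fluorescence slope higher than the sample average by over 3 SD, cut at about -0.22 in these data, passing the limit was not always enough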;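 also: slope of raw intensity against log time taken from 70 to 1610 s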); conditions: recombinant KvBeta, 4-cyanobenzaldehyde reduction, at 10 µM, stronger effect = higher value
Voltage-gated potassium channel subunit beta-2 (Rattus norvegicus), sequence (P62483 whole entry, looked up): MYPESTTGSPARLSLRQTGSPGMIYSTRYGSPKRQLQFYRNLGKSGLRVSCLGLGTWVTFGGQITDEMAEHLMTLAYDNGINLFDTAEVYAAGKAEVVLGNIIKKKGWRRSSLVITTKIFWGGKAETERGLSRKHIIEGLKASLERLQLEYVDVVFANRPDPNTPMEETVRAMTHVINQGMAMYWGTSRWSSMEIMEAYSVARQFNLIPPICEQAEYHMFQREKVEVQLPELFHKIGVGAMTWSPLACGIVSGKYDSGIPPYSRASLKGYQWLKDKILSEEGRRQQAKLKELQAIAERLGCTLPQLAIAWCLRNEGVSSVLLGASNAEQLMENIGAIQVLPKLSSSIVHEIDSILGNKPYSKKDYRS

[5] = biological target: Voltage-gated potassium channel subunit beta-2 (Rattus norvegicus) (UniProt P62483); test: KvBeta positive modulators, primary screen, biochemical, NADPH fluorescence (AID 623;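 active = NADPH fluorescence slope more negative than the mean of all samples by about 3 SD, 99.7% confidence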;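 also: fluorescence intensity change per second fitted from 20 to 320 s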); conditions: Recombinant KvBeta, NADPH fluorescence decrease slope, 10 min; at 10 µM; stronger effect = lower value
[6] = biological target: Alpha-2C adrenergic receptor (Homo sapiens) (UniProt P18825); test: modulators of alpha2C/GIRK thallium flux, primary screen, cell-based, HEK293 alpha2C/GIRK1/2 (AID 624); conditions: thallium flux BTC fluorescence, at 10 µM, actives lie on both sides;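 also: slope of fluorescence ratio to pre-addition baseline per second over 15 to 24 s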
Alpha-2C adrenergic receptor (Homo sapiens), sequence (P18825 whole entry, looked up): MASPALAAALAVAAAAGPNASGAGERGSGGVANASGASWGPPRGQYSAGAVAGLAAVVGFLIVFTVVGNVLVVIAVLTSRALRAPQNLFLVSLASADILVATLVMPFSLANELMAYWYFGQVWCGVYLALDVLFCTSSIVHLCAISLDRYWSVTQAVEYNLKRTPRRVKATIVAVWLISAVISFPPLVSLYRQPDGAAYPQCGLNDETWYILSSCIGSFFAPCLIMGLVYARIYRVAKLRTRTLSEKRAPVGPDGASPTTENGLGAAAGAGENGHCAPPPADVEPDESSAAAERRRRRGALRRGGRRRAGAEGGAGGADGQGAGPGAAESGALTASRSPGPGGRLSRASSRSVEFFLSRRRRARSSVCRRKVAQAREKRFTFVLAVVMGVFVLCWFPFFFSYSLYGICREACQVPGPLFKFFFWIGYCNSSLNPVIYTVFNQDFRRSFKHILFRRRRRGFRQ

[7] = inhibitors of Sendai virus-induced IRF3 signaling, primary screen, TLR/RLR signaling modifier project, cell-based, Sendai virus stimulus, luciferase, 10K MLSCN set (AID 602276;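 active = inhibition at or above 50% at 10 µM; inactive = inhibition below 50%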;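 also: firefly luciferase from ISG56 promoter only with Renilla not read in this screen; 0% = Sendai virus plus DMSO and 100% = medium plus DMSO without virus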); conditions: HEK293 RL24 IRF3 luciferase reporter, at 10 µM, stronger effect = higher value
[8] = inhibitors of poly I:C-induced TLR3 signaling, primary screen, cell-based, poly I:C stimulus, luciferase, 10K MLSCN set (AID 602277;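 active = inhibition of the reporter signal at or above 50%; inactive = inhibition below 50%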); conditions: HEK293-TLR3 RL24 IRF3 luciferase reporter, at 10 µM, stronger effect = higher value

| Structure (SMILES) | cell count [1] | inhibition [1] | inhibition of aggregation [2] | nuclei count [2] | inhibition [3] | nuclei count [3] | fluorescence slope [4] | NADPH fluorescence slope [5] | slope [6] | inhibition [7] | inhibition [8] |
| --- | --- | --- | --- | --- | --- | --- | --- | --- | --- | --- | --- |
| CCOC(=O)CCNC(=O)Nc1ccc2nc(C)n(Cc3ccccc3Cl)c(=O)c2c1 | 623 | 1.4% (inactive) | -9.2% (inactive) | 89.5% | -33.8% (inactive) | 104% | -0.366 (inactive) | 1.6e-05 (inactive) | 0.00472 (inactive) | 1.46% (inactive) | -9.46% (inactive) |
| CC1=Nn2c(nnc2-c2cc(-c3ccccc3)n[nH]2)SC1 | 574 | -3.3% (inactive) | -6.6% (inactive) | 81.3% | 32.4% (inactive) | 87.4% | -0.617 (inactive) | -1.7e-05 (inactive) | 0.00561 (inactive) | 18.2% (inactive) | 32.9% (inactive) |
| Cc1cc(C(=O)Nc2ccc(S(=O)(=O)Nc3onc(C)c3C)cc2)cs1 | 608 | -3% (inactive) | 15.4% (inactive) | 94.1% | -17.7% (inactive) | 105% | -0.361 (inactive) | -5e-05 (inactive) | 0.00493 (inactive) | 5.43% (inactive) | 8.03% (inactive) |
| CC(=O)Nc1ccc(-c2nn[nH]n2)cc1Cl | 630 | -10.7% (inactive) | -3% (inactive) | 69.9% | 0.8% (inactive) | 97.8% | -0.546 (inactive) | -2.3e-05 (inactive) | 0.00431 (inactive) | 13.2% (inactive) | 12.5% (inactive) |
| CC(=O)N1CCc2cc(S(=O)(=O)CCC(=O)Nc3cccc(F)c3)ccc21 | 331 | -1.4% (inactive) | 0.3% (inactive) | 126% | -19.8% (inactive) | 112% | -0.369 (inactive) | -4e-05 (inactive) | 0.00334 (inactive) | 7.41% (inactive) | 19.1% (inactive) |
| CCC(=O)Nc1cc(C(=O)NCC2CCCN2CC)c(OC)cc1N(C)C (centres undefined) | 448 | -0.5% (inactive) | -23.1% (inactive) | 98.8% | -37.7% (inactive) | 104% | -0.525 (inactive) | 1.6e-05 (inactive) | 0.00562 (inactive) | 0.262% (inactive) | 6.05% (inactive) |
| CCOC(=O)CSC1=C(C#N)C(c2ccc(Cl)cc2)C(C(=O)OC)C(=O)N1 (centres undefined) | 495 | 4.4% (inactive) | -24.6% (inactive) | 40.5% | -80% (inactive) | 95.7% | -0.394 (inactive) | -5.6e-05 (inactive) | 0.00371 (inactive) | 7.95% (inactive) | 25.3% (inactive) |
| O=C(c1ccc(Br)cc1)N1CCN(S(=O)(=O)c2ccccc2)CC1 | 556 | -5.1% (inactive) | 3.3% (inactive) | 66.6% | -43.3% (inactive) | 106% | -0.588 (inactive) | -9.2e-07 (inactive) | 0.00631 (inactive) | -3.58% (inactive) | 20% (inactive) |
| CCOCCCNC(=O)C(c1ccccc1)N(Cc1ccc2c(c1)OCO2)C(=O)CNC(C)=O (centres undefined) | 220 | 10.9% (inactive) | 0.6% (inactive) | 94.8% | -63.6% (inactive) | 95.1% | -0.562 (inactive) | -2.1e-05 (inactive) | 0.00624 (inactive) | 10.2% (inactive) | 16.2% (inactive) |
| O=C(Nc1cccc(Cl)c1)N1CCN(c2ncccn2)CC1 | 334 | 2% (inactive) | 21% (inactive) | 94.1% | 19.1% (inactive) | 84.8% | -0.53 (inactive) | 4.6e-05 (inactive) | 0.00446 (inactive) | -23.1% (inactive) | -47% (inactive) |
| Cc1cc(NCCN2CCOCC2)n2nc(C)c(-c3ccccc3)c2n1 | 685 | -8.9% (inactive) | -34.5% (inactive) | 118% | -43.4% (inactive) | 110% | -0.573 (inactive) | -2.5e-05 (inactive) | 0.00587 (inactive) | 4.53% (inactive) | 3.88% (inactive) |
| COCCn1nnnc1C(c1ccc(OC)cc1)N1CCN(c2ccccc2F)CC1 (centres undefined) | 476 | -1.9% (inactive) | -4.8% (inactive) | 131% | -30.1% (inactive) | 104% | -0.585 (inactive) | -9.6e-06 (inactive) | 0.00546 (inactive) | 14.5% (inactive) | 22.9% (inactive) |
| Cc1cc(=O)oc(C)c1C(=O)O | 560 | -13.1% (inactive) | 20.6% (inactive) | 88.5% | -3.9% (inactive) | 114% | -0.451 (inactive) | -0.000139 (inactive) | 0.00558 (inactive) | 9.47% (inactive) | 25.5% (inactive) |
| COc1ccc(C)cc1NC(=O)c1nnn(Cc2cccc(F)c2)c1N | 610 | -0.2% (inactive) | 6.4% (inactive) | 100% | -31.3% (inactive) | 127% | -0.513 (inactive) | -2.7e-05 (inactive) | 0.00668 (inactive) | 40.9% (inactive) | 1.2% (inactive) |

From PubChem BioAssay
